Results taken from PubChem BioAssay (NCI).
This is part of a sample that, as a whole, favours compounds with a hit. Of some 83,000 tested, about 20% had one in any assay.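 Percent growth is the endpoint: 0 to 100 indicates growth inhibition (40 means 60% inhibition), 0 means no net growth, and negative values indicate cell death.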 Values without a mark were called inactive. Activity calls are given as the source filed them. Rule for the calls: active = growth percent below 10; inactive = the rest.

test system: HL-60(TB) leukemia; test: NCI-60 one-dose screen, 48 h (100 = growth as untreated, 0 = no growth, -100 = all killed); settings: 10 µM unless noted

SMILES	growth
Cc1nc(Cl)cc(N(c2cc(Cl)nc(C)n2)c2ncc(C(=O)Nc3c(C)cccc3Cl)s2)n1	81.3%
N#Cc1c(-c2ccccc2)nc(SCC(=O)N2CCOCC2)[nH]c1=O	55.9%
C=C(C)[C@@H]1C[C@@H]2Cc3cc(Cl)ccc3N1O2	-8.6% (active)
COc1cc(/C=C/C(=O)c2c(-c3ccc(F)cc3)nc3sc(C)nn23)cc(OC)c1OC	12%
COc1ccc(C(=O)C(CN(C)C)CN(C)C)cc1	3.54% (active)
COCc1nc2ccccc2[nH]1	96.5%
C=CCNC(=O)/C(=C/c1cccc([N+](=O)[O-])c1)NC(=O)c1ccccc1	137%
C[C@@H]1CC[C@H]2[C@@H](C)C(O)O[C@@H]3O[C@]4(C)CC[C@@H]1[C@]32OO4 (stereo not given in full)	-24.4% (active)
O=C(/C=C/c1cccc(B(O)O)c1)c1cccc(B(O)O)c1	-13.8% (active)
C=C1CC[C@@H]2[C@](C)(COC(C)=O)[C@H](OC(C)=O)CC[C@@]2(C)[C@@H]1CC(Nc1ccc(S(=O)(=O)Nc2ccc(Cl)nn2)cc1)C1=CCOC1=O (stereo not given in full)	-17.5% (active)
C[N+](C)(C)c1ccc(CC2c3ccccc3-c3ccccc32)cc1	47.8%
COc1cc(/C=C\C(=O)O)ccc1OCc1ccccc1	122%
COC(=O)c1c2c(c(C)[n+]([O-])c1C)C(=O)C=C(NCc1cccc(OC)c1)C2=O	-37.3% (active)
CCOC(=O)Nc1ccc2c3c(cccc13)-c1ccccc1-2	6.94% (active)
C=C1CC[C@@H]2[C@](C)(COC(C)=O)[C@H](OC(C)=O)CC[C@@]2(C)[C@@H]1CC(NCc1ccccc1)C1=CCOC1=O (stereo not given in full)	-9.93% (active)
